The campaign covered roughly 360,000 compounds. About 6,000 (1.7%) were called active. Roughly 8% stayed inconclusive and do not appear here. Calls come from the whole dose curve; as a rule, active = well fitted cell-killing curve with a large enough effect; inconclusive = small, poorly fitted or top-dose-only effect, or effect the other way; inactive = flat fitted curve, though single readings scatter. The sample as a whole holds a higher share of actives than the screen did.
assay: qHTS for induction of synthetic lethality in tumor cells producing 2HG: qHTS for the HT-1080-NT fibrosarcoma cell line; conditions: HT-1080-NT fibrosarcoma viability, CellTiter-Glo ATP luminescence, 48 h; series mostly up to 46.1 µM; activity, negative = less viability: at the top concentration; note: nearly all actives have a fitted effect of over 55% in size
Excerpt: Unbiased genomic sequencing for 22 glioma genomes found recurrent mutation of IDH1 on chromosome 2q33, a gene encoding the cytosolic isoform of IDH1 associated with the tricarboxylic acid cycle (TCA) that catalyzes the oxidative decarboxylation of isocitrate, yielding alpha-ketoglutarate and CO2 via NADP+ to NADPH conversion. Subsequent studies confirmed the recurrent IDH mutations in up to 70% of secondary gliomas and in 10% of AML cases. In addition, the somatic mutation of cancer-associated IDH1 is a point mutation resulting in various amino-acid substituents at Arginine132 (IDH1 R132), a key residue found in the enzyme's active site that when mutated, results in the loss-of-function in metabolizing isocitrate but confers a gain-of-function to produce the oncometabolite 2-hydroxyglutarate (2HG). This in effect defines IDH1 as an oncogene and provides an extraordinary opportunity to discover chemical probes against mutant IDH1 that may translate into much needed new therapies for glioma and AML patients.
This assay aims to perform a synthetic lethal screen for chemical probes specific for 2HG-producing tumor cells using matched paired cell lines (1) HT-1080-NT fibrosarcoma cell line that overproduces 2HG and (2) HT-1080-IDH1KD cell line which has IDH1 expression knocked-down. Desirable compounds are toxic to the NT fibrosarcoma cells but not to the IDH1KD cell line. The data in this AID corresponds to the results of the qHTS against the HT-1080-NT fibrosarcoma cell line.
[1] Dang L, Jin S, Su SM. IDH mutations in glioma and acute myeloid leukemia. Trends of Mol Med. 2010; 16(9): 387-97.
[2] Dang L et al. Cancer-associated IDH1 mutations produce 2-hydroxyglutarate. Nature. 2010; 465(7300):966.
NIH Molecular Libraries Probe Production Centers Network [MLPCN]
NIH Chemical Genomics Center [NCGC]
Assay Submitter (PI): Lenny Dang Ph.D., Agios Pharmaceuticals
Suspensions of trypsinized HT-1080-NT cells were dispensed into white, tissue culture-treated, solid 1536-well plates at 5uL/well (750 cells/well final concentration) in RPMI medium supplemented with 5% FBS. Plates were incubated at 37 degrees C for 2 hours, after which 23 nL of compounds or DMSO were delivered to each well using a pin tool. Plates were then incubated at 37 degrees C for an additional 48 hours. CellTiter-Glo viability reagent (Promega) was dispensed into wells (2.5uL/well) and incubated at room temperature for 10 minutes. The plates were measured on a PerkinElmer ViewLux plate reader for luminescent signal (clear filter, 1 sec exp). DMSO-treated control wells and media-only (no cells) control wells were used to normalize %Activity of identified toxic compounds; DMSO-treated wells corresponded to 0%Activity (100% viability), while media-only controls were used to normalize 100%Activity (0% viability).
Concentration-response curves were fitted to the signals arising from the resulting luminescence. The concentration-effect curves were then classified based on curve quality (r2), response magnitude and degree of measured activity, and compounds were subsequently categorized based on their curve class.
Potency is the fitted concentration of half-maximal effect.

Structure (SMILES)	activity, negative = less viability	Potency
N#Cc1ccc(-c2ccc3nccn3c2)cc1	11.3% (inactive)	
O=S1(=O)C[C@@H](N2CCN(CCO)CC2)[C@H](COCc2ccccc2)N1	14.5% (inactive)	
COc1cc(C=C(OC(C)=O)c2ccc3c(c2)OCO3)cc(OC)c1OC	-12.3% (inactive)	
COc1ccc(S(=O)(=O)/N=C2\C=C(NS(=O)(=O)c3ccccc3)C(=O)c3ccccc32)cc1		18.4 µM (active)
Oc1ccc(N2CCN(C(=S)NCc3ccccc3)CC2)cc1		9.2 µM (active)
Cc1onc(-c2c(Cl)cccc2Cl)c1C(=O)c1c[nH]c(C(=O)NC2CC2)c1	-5.57% (inactive)	
CCCCCCCCCCOC(=O)Cn1c(COc2ccc(C)cc2)[n+](C)c2ccccc21		18.4 µM (active)
Cc1ccc(S(=O)(=O)N2[C@@H](Cc3ccccc3)CO[C@H]2CC(=O)OCc2ccccc2)cc1	-7.46% (inactive)	
CCCNC(=O)C[C@@H]1CC[C@@H]2[C@H](COC[C@H](O)CN2C(=O)c2cc(Cl)cc(Cl)c2)O1	10.8% (inactive)	
CCc1nc2c(OCc3ccc(F)c(F)c3)cccn2c1N(C)C(=O)c1ccco1	1.64% (inactive)	
Cc1ccc(-c2ccc(CN3C(C)C(=O)N(Cc4cn(CCC5OCCCO5)nn4)CCS3(=O)=O)cc2)cc1 (configuration not stated)	-19.9% (inactive)	
COc1ccc(Nc2cc(C)nc(-n3nc(C)cc3C)n2)cc1		1.12 µM (active)
COc1ccc(Cl)cc1NC(=O)C1CC(=O)N(c2ccc(F)cc2)C1 (configuration not stated)	-2.72% (inactive)	
CCCCCC(O)c1cccc(OCc2ccc3ccccc3n2)c1 (configuration not stated)		14.6 µM (active)
COc1cccc(/C=N/NC(=O)CNC(=O)c2ccc(S(=O)(=O)N3CCOCC3)cc2)c1OC	-6.44% (inactive)	
O=[N+]([O-])c1ccc(N2CCOCC2)cc1	-6.24% (inactive)	
O=C(Nc1ccc(Cl)cc1)c1csc([C@@H]2O[C@H](CO)[C@H](O)[C@H](O)[C@H]2O)n1	5.67% (inactive)	
CC1(C)OC(=O)C2=C(C[C@@H](C3CCCC3)O[C@@H]2c2ccc(Cl)cc2)O1	-0.447% (inactive)	
O=C1C=C(c2ccc(Cl)cc2)C(=O)N1Nc1ccccc1		23.1 µM (active)
O=C(c1ccc2c(=O)n(Cc3ccco3)c(=S)[nH]c2c1)N1CCCC1	17.1% (inactive)	
CCOC(=O)[C@]12CCCC=C1N(CCC1=CCCCC1)C(=O)[C@H](CC(=O)NCCCOC)C2	-1.32% (inactive)	
CCc1nc2c(OCCOc3ccccc3)cccn2c1N(C)C(=O)c1ccc(OC)cc1	0.153% (inactive)	
CC(C)(C)c1ccc(/C=C/C(=O)Nc2ncccn2)cc1	-10.7% (inactive)	
CN1OC[C@@H]2CN(C(=O)c3cccc4ccccc34)[C@H](c3ccc(N4CCCCC4)cc3)C[C@@H]21	16.6% (inactive)	

Structure (SMILES)	activity, negative = less viability	Potency
CC(C)C[C@H]1CN([C@@H](Cc2ccccc2)CN2CCC[C@@H]2CN2C(=O)C(=O)NC[C@@H]2Cc2ccc(O)cc2)C(=O)C(=O)N1CCc1ccccc1	7.9% (inactive)	
CN1CCN(CCCNC(=O)c2ccc(/C=C3\Oc4ccccc4N(Cc4ccc(Cl)cc4)C3=O)cc2)CC1	-9.12% (inactive)	
O=C(NCc1ccccc1)c1ccc(S(=O)(=O)Nc2cccc(C(F)(F)F)c2)cc1	-25.6% (inactive)	
COc1cc2ccc(C(C)=O)c(O)c2cc1OC	-1.62% (inactive)	
CC[C@@H]1Cc2cc(O)ccc2C2=C1c1ccc(O)cc1C[C@H]2CC		18.4 µM (active)
CCOc1cc(C=NNC(=O)CCCC(=O)NN=Cc2ccc(O)c(OCC)c2)ccc1O	13% (inactive)	
CCCOc1ccc(C(=O)C(CCC(CNCC)C(=O)c2ccc(OCCC)cc2)CNCC)cc1 (configuration not stated)		16.4 µM (active)
CCCCCCN1C[C@H](O)[C@@H](n2cc(C3CC3)nn2)C[C@@H]1c1ccc(Cl)cc1	-1.63% (inactive)	
CCCCN1CC(N2CCN(Cc3cccc(C)c3)CC2)CS1(=O)=O (configuration not stated)	13.1% (inactive)	
CCc1ccccc1NC(=O)CN1CCN(C(=O)c2cc(C3CC3)nn2-c2ccccc2)CC1	4.23% (inactive)	
COc1ccc(C)cc1-n1nnnc1SCc1nc2ccccc2c(=O)[nH]1		14.6 µM (active)
COc1ccc(Oc2c(Cl)cnn(-c3ccccc3)c2=O)cc1		18.4 µM (active)
Cc1ccc(-c2nc3ccc(Br)cn3c2Cc2ccccc2C(F)(F)F)cc1	-23.8% (inactive)	
CNc1cncc(-c2cccc(C(=O)N3CCOCC3)c2)n1	4.76% (inactive)	
Cc1cn([C@H]2C[C@H](O)[C@@H](/C=C/C(=O)NCCCc3ccccc3)O2)c(=O)[nH]c1=O	-2.92% (inactive)	
CCN(CC)C(=O)C1=C(C)N(Cc2ccc(OC)cc2)C(=O)C(CC(=O)NCCCCc2ccccc2)C1 (configuration not stated)	-11.6% (inactive)	
CC1(C)N=C(N)NC(Nc2ccc(Cl)cc2)=N1	14.3% (inactive)	
COc1ccc2[nH]c(=O)c(CN(Cc3nnnn3CCc3ccccc3)CC3CCCO3)cc2c1 (configuration not stated)	-12% (inactive)	
Cc1ccc(Cl)cc1-c1ccc(/C=N/n2cnnc2)o1	-2.27% (inactive)	
C[C@@H]1CN([C@H](C)CO)C(=O)CCCn2cc(nn2)CO[C@H]1CN(C)S(=O)(=O)c1ccc(Oc2ccccc2)nc1	9.83% (inactive)	
Cc1ccc(-c2nc3ccc(Cl)cn3c2Cc2ccccc2)cc1	14.8% (inactive)	
C#Cc1cc(N2CCN(C(=O)c3ccoc3)CC2)n2nc(-c3cccc(Cl)c3)cc2n1		14.6 µM (active)
O=C(Nc1cccc(Cc2ccccc2)c1)Nc1ccc2nc([C@@H]3O[C@H](CO)[C@@H](O)[C@H](O)[C@H]3O)[nH]c2c1	12.1% (inactive)	

From PubChem BioAssay AID686970 (National Center for Advancing Translational Sciences (NCATS), 2013)
